Test results: PubChem BioAssay (NCI)
Compounds without any hit were thinned out: in the full panel of roughly 79,000, 15% have a hit. Active and inactive are the calls of the source. No stated cut-off is given here; in the data, active means growth inhibition above about 70%; inactive means the rest.

Columns and labels:
[1] = NCI Yeast Anticancer Drug Screen. Data for the rad50 strain (AID 155);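 further: 0% = growth of vehicle-only cultures of the same strain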; settings: S. cerevisiae rad50 strain growth inhibition; at 50.0 µM; active compounds read high
Summary of the method: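 Genetically altered yeast (DNA repair pathway); compound treatment; growth inhibition vs vehicle ctrl.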

[2] = NCI Yeast Anticancer Drug Screen. Data for the mec2-1 strain (AID 157); settings: S. cerevisiae mec2-1 strain, at 50.0 µM, active compounds read high
Summary of the method: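 mec2-1 yeast strain, carrying an alteration in DNA damage repair or cell cycle control, was exposed to compounds; growth inhibition was measured relative to vehicle-treated controls.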

[3] = NCI Yeast Anticancer Drug Screen. Data for the sgs1 mgt1 strain (AID 161);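 further: 0% = growth of cultures given vehicle only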; settings: S. cerevisiae sgs1 mgt1 strain, at 50.0 µM, active compounds read high
Summary of the method: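 Growth of a repair-deficient yeast mutant was monitored after compound treatment and expressed as inhibition relative to vehicle-treated cultures.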

[4] = NCI Yeast Anticancer Drug Screen. Data for the cln2 rad14 strain (AID 165);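 further: 0% = growth equal to vehicle treated cultures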; settings: S. cerevisiae cln2 rad14 strain, at 50.0 µM, active compounds read high
Summary of the method: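 Yeast carrying cln2 and rad14 alterations (cell cycle control and DNA damage repair) were exposed to compounds. Growth inhibition was measured against vehicle-treated controls.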

[5] = NCI Yeast Anticancer Drug Screen. Data for the bub3 strain (AID 167); settings: S. cerevisiae bub3 mutant strain, at 50.0 µM, active compounds read high
Summary of the method: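 Yeast carrying a defined mutation is treated with each compound, and growth is compared with that of vehicle-exposed cells to give inhibition.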

[6] = NCI Yeast Anticancer Drug Screen. Data for the mlh1 rad18 strain (AID 175); settings: S. cerevisiae mlh1 rad18 strain growth inhibition; at 50.0 µM; active compounds read high
Summary of the method: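 Growth inhibition of the yeast strain was measured after compound exposure and expressed relative to vehicle-treated controls. The strain carries defined defects in DNA damage repair.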

Measured: growth inhibition

Cn1c(=O)c2[nH]c(=S)[nH]c2n(C)c1=O
inactive: [1] -5.85% | [2] -20.7% | [3] -3% | [4] 11.1% | [5] -18.2% | [6] -4.75%

CCCCCCC(C#N)(CCN(C)C)c1ccccc1 (configuration not stated)
inactive: [1] 15.4% | [2] 18.7% | [3] 14.3% | [4] -8% | [5] 50.1% | [6] 22.8%

CN(C)c1ncnc2cn[nH]c12
inactive: [1] 3.6% | [2] -5.75% | [3] 0.25% | [4] 5.7% | [5] 17.4% | [6] 0.6%

CC(=O)/C(N=Nc1ccc(S(=O)(=O)c2ccc(N=N/C(C(C)=O)=C(/C)O)cc2)cc1)=C(\C)O
inactive: [1] -27.2% | [2] -20.4% | [3] -9.8% | [4] 0.15% | [5] -20.6% | [6] -14.9%

C=C1C(=O)O[C@@H]2[C@H]1CC[C@H](C)[C@]1(O)CCC(=O)[C@@]21C
inactive: [1] -5.3% | [2] -13.6% | [3] 14.2% | [4] 7.85% | [5] -4.75% | [6] 3%

O=CNc1ccc(F)c(F)c1
inactive: [1] -16.8% | [2] -16.4% | [3] -6.95% | [4] -5.35% | [5] -7.2% | [6] -10.1%

O=S1(=O)OCOS(=O)(=O)OCO1
inactive: [1] -24.9% | [2] -28.6% | [3] -14.2% | [4] -4.8% | [5] -13.8% | [6] -19.9%

CCN(CC)CCOC(=O)c1noc2cc([N+](=O)[O-])ccc12
inactive: [1] 0.7% | [2] 12.9% | [3] -1.25% | [4] -23.7% | [5] 5% | [6] 9.85%

Nc1nc2ncn(COC(CO)CO)c2c(=O)[nH]1
inactive: [1] 7% | [2] 6.9% | [3] -2.3% | [4] 18.6% | [5] 0.85% | [6] 20.1%

O/N=C(\CC(O)(C(F)(F)F)C(F)(F)F)c1cccs1
active: [1] 81% | [2] 76.9% | [4] 87.5% | [5] 75.8% | [6] 93.5%
inactive: [3] 45.6%

CCOC(=O)NC(N)=O
inactive: [1] 11.3% | [2] -1.45% | [3] 14.2% | [4] -8.1% | [5] 0.4% | [6] 6.85%

CC1(C)O[C@H]2Cn3c(c(C#N)c4ccccc43)[C@H]2O1
inactive: [1] 11.2% | [2] -38.4% | [3] 15.8% | [4] -11.1% | [5] 42.1% | [6] -21.2%

CN(C)CCNC(=O)c1ccc(C(=O)NCCN(C)C)c2c(C(=O)NCCN(C)C)ccc(C(=O)NCCN(C)C)c12
inactive: [1] 19.1% | [2] 41.3% | [3] 37.2% | [4] 54.7% | [5] 4.5% | [6] 8.5%

O=CN(c1ccccc1)c1ccccc1
inactive: [1] 3.8% | [2] -2.4% | [3] -2.7% | [4] -15.4% | [5] -4.55% | [6] -23.6%

O=C(c1ccc(Cl)cc1)C(c1ccccc1)N1CCCCC1 (configuration not stated)
inactive: [1] 2.05% | [2] -8.15% | [3] -0.1% | [4] -45.8% | [5] -1.6% | [6] 6.85%

Cc1cc(O)c(/C=N/C(=S)NCCc2ccccc2)c(=O)o1
inactive: [1] -4.35% | [2] -29.5% | [3] -9.5% | [4] 10.3% | [5] 6.55% | [6] -20.6%

O=[N+]([O-])C1C=Nc2ccccc2N=C1
inactive: [1] 19.7% | [2] -16.6% | [3] 18.1% | [4] 21.4% | [5] 5% | [6] 19.6%

CCC(C)NCC/C(=C\[Si](C)(C)C)c1ccccc1 (configuration not stated)
inactive: [1] 3.05% | [2] -11.8% | [3] -11.4% | [4] 11.7% | [5] -0.15% | [6] 8.5%

OC(CCl)(CCl)CCl
inactive: [1] 9.5% | [2] -11.9% | [3] -9.7% | [4] -16.5% | [5] -2.05% | [6] 18.8%

CC1(C)CC(C)(C)[P+]1(C)c1ccccc1
inactive: [1] -0.35% | [2] 16.4% | [3] 12.8% | [4] -3.45% | [5] 15.6% | [6] 10.1%

CC(=O)Nc1cccc(Oc2ccc(Cl)cc2[N+](=O)[O-])c1
inactive: [1] 13% | [2] -6.6% | [3] -2.75% | [4] -5.2% | [5] 2.35% | [6] 7.95%

Cc1c(C)c2cc3ccc(Cl)cc3nc2c2ccccc12
inactive: [1] -7.65% | [2] -16.9% | [3] 2.75% | [4] -21.6% | [5] 2.9% | [6] 1.7%

O=C1Nc2c(cccc2-c2ccccc2)C(=O)C1(O)c1ccccc1 (configuration not stated)
inactive: [1] -0.35% | [2] -1.2% | [3] -0.6% | [4] -9.8% | [5] -2.6% | [6] -3.95%

CC1(C)CC(=O)NC1=O
inactive: [1] 30.8% | [2] 2% | [3] 8.55% | [4] -0.2% | [5] -19% | [6] 9.3%

C/C(CC(=O)NC1=CC=C(NC(=O)C/C(C)=N\Nc2ccccc2)CC1)=N/Nc1ccccc1
inactive: [1] 8.65% | [2] 12% | [3] -18.8% | [4] -9.35% | [5] -0.1% | [6] 13.7%

C[N+]1(C)CCC(C(=O)c2ccccc2)CC1
inactive: [1] 1.15% | [2] 4.95% | [3] 5.6% | [4] -17.9% | [5] 17% | [6] 16.4%

COc1ccc(CC2(Cc3ccc(OC)cc3)CCOC2=O)cc1
inactive: [1] -23.1% | [2] -31.9% | [3] -16.1% | [4] 1.2% | [5] 2.25% | [6] -31.4%

Cc1ccc(NC(=O)CCc2cc(C(C)(C)C)nc(=S)[nH]2)cc1C
inactive: [1] -36.6% | [2] -27.5% | [3] -46.5% | [4] -30.6% | [5] -35.8% | [6] -34%

Cc1c(O)nc(N)[nH]c1=O
inactive: [1] 2.65% | [2] -24% | [3] -22.6% | [4] 1.7% | [5] -13.3% | [6] -7.2%

O=C1CSC2=NC3=C(COC/C3=C\c3ccc(Br)cc3)C(c3ccc(Br)cc3)N12 (configuration not stated)
inactive: [1] 7.05% | [2] 14.3% | [3] 39.1% | [4] 18.9% | [5] 33.6% | [6] 33.1%

Nc1cccc(NC(=O)c2cccc(N)c2)c1
inactive: [1] 9.8% | [2] -4.75% | [3] 2.2% | [4] 10.4% | [5] 11.4% | [6] 18.1%

CCn1c(=O)c(C#N)c2n(CC)c3cc(C)c(C)cc3n2c1=O
inactive: [1] -13.5% | [2] -2.9% | [3] -11% | [4] -24.2% | [5] -31.3% | [6] -20.4%

COc1ccccc1OCC(O)CO (configuration not stated)
inactive: [1] -8.3% | [2] -22.9% | [3] -14.8% | [4] 7.7% | [5] -10.9% | [6] 10.5%

Cc1ccc2c(c1)[nH]c1ccccc12
inactive: [1] 15.3% | [2] 13.7% | [3] 26.2% | [4] -14.2% | [5] 22.6% | [6] 23.9%

O=c1[nH]c(=S)[nH]n1C(=S)n1[nH]c(=S)[nH]c1=O
inactive: [1] 5.35% | [2] -2.65% | [3] 8.7% | [4] -7.8% | [5] 13.1% | [6] 9.6%

CC(C)(SC(=N)N)B(O)O
inactive: [1] -3.2% | [2] -12.3% | [3] -6.55% | [4] 9.35% | [5] -8.35% | [6] -7.7%

COc1cc2c(c(OC)c1OC)-c1ccc(SC)c(=O)cc1C(N=C(NC1OCC(OC(C)=O)C(OC(C)=O)C1OC(C)=O)SN(NC(=O)OCc1ccccc1)C(=O)OCc1ccccc1)CC2 (configuration not stated)
inactive: [1] 5.6% | [2] 10.4% | [3] 24.4% | [4] -11.7% | [5] -1.55% | [6] 32.3%

O=C1c2ccccc2-c2nc(-c3cccnc3)cc3c2c1nc1ccccc13
inactive: [1] 32.7% | [2] 24.4% | [3] 34.4% | [4] 23% | [5] 24.7% | [6] 39%

O=C(CCC(=O)OCCCl)OCCCl
inactive: [1] -3.4% | [2] -18.9% | [3] -5.6% | [4] -7.75% | [5] 9.05% | [6] -7.45%

CC1=C(CO)C(=O)O[C@@H]([C@@H](C)[C@H]2CC[C@H]3[C@@H]4C[C@H]5O[C@]56[C@@H](O)C=CC(=O)[C@]6(C)[C@H]4CC[C@]23C)C1
active: [1] 86.2% | [2] 89.2% | [3] 86.5% | [4] 83.3% | [5] 89.7% | [6] 85%

O=C1OCC2CC1C(=O)O2 (configuration not stated)
inactive: [1] -7.65% | [2] 0.3% | [3] 5.95% | [4] 4.7% | [5] -3.6% | [6] 6.65%

S=c1ccc2ccccc2[nH]1
inactive: [1] -16.9% | [2] -8.15% | [3] -0.75% | [4] -13% | [5] -16.1% | [6] -13.8%
